Whole data set: some 1,300 sequences, median “log fluorescence intensity” near 8.3, cut for the highest 2% near 12. This is one part of a sample in which the highest values are shown more often than they occur.

In this assay the target is T1, ETS1 (Homo sapiens, UniProt P14921 1-441).
T1 sequence: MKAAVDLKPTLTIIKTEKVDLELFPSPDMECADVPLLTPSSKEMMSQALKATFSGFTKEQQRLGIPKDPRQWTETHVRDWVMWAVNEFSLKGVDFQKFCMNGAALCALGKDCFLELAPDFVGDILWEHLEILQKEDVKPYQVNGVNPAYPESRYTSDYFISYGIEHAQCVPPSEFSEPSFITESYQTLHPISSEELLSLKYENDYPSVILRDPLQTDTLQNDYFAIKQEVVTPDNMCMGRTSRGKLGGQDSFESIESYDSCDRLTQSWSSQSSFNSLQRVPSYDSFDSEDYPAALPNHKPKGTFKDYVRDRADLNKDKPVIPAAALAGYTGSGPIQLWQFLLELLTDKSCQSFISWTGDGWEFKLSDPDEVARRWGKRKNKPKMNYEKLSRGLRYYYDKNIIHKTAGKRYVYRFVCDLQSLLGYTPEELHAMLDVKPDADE
Briefly: custom PBM; custom protein-binding microarray; buffer, salt, pH and temperature not stated; high values mean tight binding. Particulars: dsDNA, one strand shown.
“GGAAAAAGGCCCAGGGTAACACCGGAAGTGCGCTTAGTCTTGATTCGCTTGACGCTGCTG”: the binding signal was 11.7 log fluorescence intensity.
As to “GGAAAAAGGCCCAGGGTAACACCTGAAGTGGGCTTAGTCTTGATTCGCTTGACGCTGCTG”, the binding signal is 8.36 log fluorescence intensity.
The result for “CACAATTTTTATAGTAATGTAGCACGCGTAACTCCTGTCTTGATTCGCTTGACGCTGCTG” reads 8.41 log fluorescence intensity; that for “CGGAAGTGTCGTAAATGTCGGATATCCGGTTCTTCTGTCTTGATTCGCTTGACGCTGCTG”, 11.9 log fluorescence intensity; that for “GGAAAAAGGCCCAGGATAACACCGGAAGTGGGCTTAGTCTTGATTCGCTTGACGCTGCTG”, 12.2 log fluorescence intensity.
In the case of “GGAAAAGGGCCCAGGGTAACACCGGAAGTGGGCTTAGTCTTGATTCGCTTGACGCTGCTG” it was 11.8 log fluorescence intensity; in that of “GGAAAAAGGCCCAGGGTCACACCGGAAGTGGGCTTAGTCTTGATTCGCTTGACGCTGCTG”, 11.9 log fluorescence intensity; in that of “GGAAAAAGGCCCAGGGTAACACCGGAAGTGGGCCTAGTCTTGATTCGCTTGACGCTGCTG”, 12.1 log fluorescence intensity.
Turning to “TAAAGGGAAGACGCTTGTGGTAGTTCCGGGTATTAAGTCTTGATTCGCTTGACGCTGCTG”, the binding signal is 8.41 log fluorescence intensity.
The result for “GATTAATTTCTGCCCTTATTCGCACGTGCAATAACAGTCTTGATTCGCTTGACGCTGCTG” reads 8.3 log fluorescence intensity; that for “CGGAAGTGTCGTAAACGTCGGATATCCCGTTCTTCTGTCTTGATTCGCTTGACGCTGCTG”, 8.7 log fluorescence intensity; that for “GCTGCTGTGGTGCATACCCCACCGGATGTGACCCCGGTCTTGATTCGCTTGACGCTGCTG”, 10.3 log fluorescence intensity.
In the case of “CGGAAGTGTCGTAAACGTCGGATATCCGGTTCTTCTGTCTTGATTCGCTTGACGCTGCTG” it was 11.9 log fluorescence intensity.
In the case of “GGAAAAAGGCCCAGGGGAACACCGGAAGTGGGCTTAGTCTTGATTCGCTTGACGCTGCTG” it was 12.1 log fluorescence intensity; in that of “CGGAAGTGTCGTAAACGTCGTATATCCGGTTCTTCTGTCTTGATTCGCTTGACGCTGCTG”, 11.8 log fluorescence intensity; in that of “CGGAATTGTCGTAAACGTCGGATATCCGGTTCTTCTGTCTTGATTCGCTTGACGCTGCTG”, 12.2 log fluorescence intensity.
With “GGAAAAAGGCCCAGGGTAACAGCGGAAGTGGGCTTAGTCTTGATTCGCTTGACGCTGCTG”, the binding signal is 10.2 log fluorescence intensity.
The result for “CGGAAGTGTCGTAAACGACGGATATCCGGTTCTTCTGTCTTGATTCGCTTGACGCTGCTG” reads 12.4 log fluorescence intensity.
In the case of “TGTCGGGTAAGGGAATATAGATCACGTGAATGAAAAGTCTTGATTCGCTTGACGCTGCTG” it was 8.36 log fluorescence intensity.
The result for “CGGAAGTGTCGTAGACGTCGGATATCCGGTTCTTCTGTCTTGATTCGCTTGACGCTGCTG” reads 11.7 log fluorescence intensity.
As to “TAAAGGGAAGACTGTTGTGGTAGTTCCGGGTATTAAGTCTTGATTCGCTTGACGCTGCTG”, the binding signal is 8.36 log fluorescence intensity.
In the case of “TAAAGGGAAGACGGTTGTGGTAGTTCCGGTTATTAAGTCTTGATTCGCTTGACGCTGCTG” it was 9.95 log fluorescence intensity.
The result for “TCCGCCTACCAGCTCCACCCACTTCAGGCCTTGTAGGTCTTGATTCGCTTGACGCTGCTG” reads 8.47 log fluorescence intensity; that for “TACTGACTTATATATGCGAATGCACATCAATAGACCGTCTTGATTCGCTTGACGCTGCTG”, 8.32 log fluorescence intensity; that for “CGGAAGTGTCGTAAACGTCGGACATCCGGTTCTTCTGTCTTGATTCGCTTGACGCTGCTG”, 12.6 log fluorescence intensity.
In the case of “CGGAAGTGTCGGAAACGTCGGATATCCGGTTCTTCTGTCTTGATTCGCTTGACGCTGCTG” it was 12.8 log fluorescence intensity; in that of “TGTCGGGTAAGGGAATGTAGATCACGTGAATGTAAAGTCTTGATTCGCTTGACGCTGCTG”, 8.34 log fluorescence intensity; in that of “GGAAAAAGGCCCAGGGTAACACCGGAAGTGGGCTTCGTCTTGATTCGCTTGACGCTGCTG”, 12.1 log fluorescence intensity.
Consider “GATTAATTTCCGCCCTTATTCGCACGTGCCATAACAGTCTTGATTCGCTTGACGCTGCTG”, for which the binding signal is 13.9 log fluorescence intensity.
In the case of “GCTGCTGCGCTGCATACCCCACCGGATGTGACCCCGGTCTTGATTCGCTTGACGCTGCTG” it was 10.1 log fluorescence intensity; in that of “CGGAAGTGTCGTAAACGTCGGATATCCGGCTCTTCTGTCTTGATTCGCTTGACGCTGCTG”, 10.7 log fluorescence intensity; in that of “ACTGCTGCGGTGCATACCCCACCGGATGTGACCCCGGTCTTGATTCGCTTGACGCTGCTG”, 10.4 log fluorescence intensity.
In the case of “GATTAATTTCTGCCCTTATTCGCACGTGCCGTAACAGTCTTGATTCGCTTGACGCTGCTG” it was 8.34 log fluorescence intensity; in that of “CGGAAGTGTCGTAAACGTCGCATATCCGGTTCTTCTGTCTTGATTCGCTTGACGCTGCTG”, 12.2 log fluorescence intensity; in that of “CGGAAGTGTCGTAAACGTCGGATACCCGGTTCTTCTGTCTTGATTCGCTTGACGCTGCTG”, 8.31 log fluorescence intensity.
With “GGAAAAAGGCCCCGGGTAACACCGGAAGTGGGCTTAGTCTTGATTCGCTTGACGCTGCTG”, the binding signal was 12.6 log fluorescence intensity.
The result for “GGAAAAACGCCCAGGGTAACACCGGAAGTGGGCTTAGTCTTGATTCGCTTGACGCTGCTG” reads 12.1 log fluorescence intensity; that for “GGAAAAAGGCCCAGGCTAACACCGGAAGTGGGCTTAGTCTTGATTCGCTTGACGCTGCTG”, 12.1 log fluorescence intensity; that for “GGAAAAAGGCTCAGGGTAACACCGGAAGTGGGCTTAGTCTTGATTCGCTTGACGCTGCTG”, 11.8 log fluorescence intensity.
For “TCCGGCTAACAGCTCCACCCACTTCAGGCCTTGTAGGTCTTGATTCGCTTGACGCTGCTG”, the binding signal is 8.32 log fluorescence intensity.
The result for “TAAAGGGAAGACGGTAGTGGTAGTTCCGGGTATTAAGTCTTGATTCGCTTGACGCTGCTG” reads 8.7 log fluorescence intensity; that for “CGGAAGTGTCGTAAACGTCGGATATCCGGTTATTCTGTCTTGATTCGCTTGACGCTGCTG”, 12.1 log fluorescence intensity.
In the case of “GCTGCAGCGGTGCATACCCCACCGGATGTGACCCCGGTCTTGATTCGCTTGACGCTGCTG” it was 10.4 log fluorescence intensity; in that of “TAAAGGGAAGACGGTTCTGGTAGTTCCGGGTATTAAGTCTTGATTCGCTTGACGCTGCTG”, 8.63 log fluorescence intensity; in that of “GCTGCTGCGGTGCATACCCCCCCGGATGTGACCCCGGTCTTGATTCGCTTGACGCTGCTG”, 8.71 log fluorescence intensity.
Take “CGGAAGTGTCGTAACCGTCGGATATCCGGTTCTTCTGTCTTGATTCGCTTGACGCTGCTG”: the binding signal was 11.9 log fluorescence intensity.
The result for “CGGCAGTGTCGTAAACGTCGGATATCCGGTTCTTCTGTCTTGATTCGCTTGACGCTGCTG” reads 11.7 log fluorescence intensity; that for “GCTGCTGCGGTGCATACCCCAGCGGATGTGACCCCGGTCTTGATTCGCTTGACGCTGCTG”, 8.5 log fluorescence intensity; that for “GCTGCTGCGGTGCATAACCCACCGGATGTGACCCCGGTCTTGATTCGCTTGACGCTGCTG”, 10.4 log fluorescence intensity.
Take “GATTAATCTCTGCCCTTATTCGCACGTGCCATAACAGTCTTGATTCGCTTGACGCTGCTG”: the binding signal is 8.31 log fluorescence intensity.
The result for “GGAAAAAGGCCCACGGTAACACCGGAAGTGGGCTTAGTCTTGATTCGCTTGACGCTGCTG” reads 12.2 log fluorescence intensity; that for “GCTGCTGCGGTGCATACCCCACCGGATGTGACCCCTGTCTTGATTCGCTTGACGCTGCTG”, 10.1 log fluorescence intensity.
The result for “TTAAGGGAAGACGGTTGTGGTAGTTCCGGGTATTAAGTCTTGATTCGCTTGACGCTGCTG” reads 8.48 log fluorescence intensity.
In the case of “GCTGCTGCGGTGCATACACCACCGGATGTGACCCCGGTCTTGATTCGCTTGACGCTGCTG” it was 10.2 log fluorescence intensity; in that of “TACTGACTTATAGATGCGAATGCACATGAATAGACCGTCTTGATTCGCTTGACGCTGCTG”, 8.45 log fluorescence intensity.
Turning to “GAGCATAGGACTTCTTCCCTGAAGCAATTGATAACCGTCTTGATTCGCTTGACGCTGCTG”, the binding signal was 8.32 log fluorescence intensity.
For the sequence “GCTGCTGCGGTGCATACCCCACCGGACGTGACCCCGGTCTTGATTCGCTTGACGCTGCTG”, the binding signal is 8.55 log fluorescence intensity.
Turning to “TCCGGCTACCAGCTCCACCCACTTCAAGCCTTGTAGGTCTTGATTCGCTTGACGCTGCTG”, the binding signal is 8.4 log fluorescence intensity.
On to “CGAAAAAGGCCCAGGGTAACACCGGAAGTGGGCTTAGTCTTGATTCGCTTGACGCTGCTG”, for which the binding signal was 12 log fluorescence intensity.
Turning to “TAAAGGGAAGAAGGTTGTGGTAGTTCCGGGTATTAAGTCTTGATTCGCTTGACGCTGCTG”, the binding signal was 8.45 log fluorescence intensity.
Consider “TAAAGGGAAGACGGTTGTGGTAGTTCCGGGTATTACGTCTTGATTCGCTTGACGCTGCTG”, for which the binding signal was 8.47 log fluorescence intensity.
The result for “GCTGCTGCGGTGCATACCCCACCAGATGTGACCCCGGTCTTGATTCGCTTGACGCTGCTG” reads 8.36 log fluorescence intensity; that for “GTCTATAGGATCCCATCCAACACACGTGTTAAAATGGTCTTGATTCGCTTGACGCTGCTG”, 8.42 log fluorescence intensity.
In the case of “GCTGCTGCGGTGCGTACCCCACCGGATGTGACCCCGGTCTTGATTCGCTTGACGCTGCTG” it was 9.93 log fluorescence intensity; in that of “GGGTATAGGATCCCATCCAACACACGTGTTAAAATGGTCTTGATTCGCTTGACGCTGCTG”, 8.44 log fluorescence intensity.

The values are drawn from article PMC6602471.
